Lassa entry inh: inhibitors of Lassa virus binding or cell entry; Potency, µM (doses to about 37.9 µM), usual class: inhibitors; AID 540256; Lassa virus pseudotype entry inhibition, cell reporter; 300,000 compounds, 1.2% hits; calls by dose curve; tested in HEK293 cells; note: nearly all actives have a fitted effect of over 50% in size
HCMV antiviral: inhibitors of human cytomegalovirus; HFF cells, HCMV-luciferase reporter, 72 h; hits give low values; activity change, negative = inhibition, % at 57.5 µM; 410,000 compounds, 4.5% hits; in the data active = activity change below about -60%; inconclusive = no clear call, values can overlap the other calls; inactive = above about -39%
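Inhibition of viral replication was scored as loss of reporter luminescence in HFFs infected with HCMV-luciferase (MOI 1 PFU/cell) for 72 h; compounds tested at 2 doses, normalized to buffer and Salinomycin controls.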
VACV Venus inh: vaccinia inhibition (Venus reporter); 330,000 compounds, 0.46% hits; Potency, µM (titrated, usually from 36.5 µM), hits mostly inhibitors; Vaccinia virus Venus reporter expression, fluorescence; AID 720580; calls by dose curve; tested in A549 cells; note: nearly all actives have a fitted effect of over 30% in size
MARV entry inh: inhibitors of Marburg virus binding or cell entry; 300,000 compounds, 1.8% hits; AID 540276; Potency, µM (top dose mostly 37.8 µM), usual class: inhibitors; Marburg virus pseudotyped entry inhibition, cell reporter; calls by dose curve; tested in HEK293 cells
HCV inhibitor: HCV inhibition; Huh7.5.1 HCVcc-Cre infection, luciferase reporter, 44 h; Potency, µM (doses to about 41.8 µM), actives largely listed as inhibitors; 340,000 compounds, 3.4% hits; AID 651820; active = well fitted inhibition curve with a large enough effect; inconclusive = small, poorly fitted or top-dose-only effect, or another doubt; inactive = no such curve, though single readings can be large or run the other way
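Luciferase read-out (15 sec integration) after a 15 min room-temperature substrate step quantifies HCVcc-Cre infection. Cells, 1,000 per well, had compound added 4 h post-plating, then virus at ~0.5 moi, and were cultured 44 h.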
Vaccinia mCherry: vaccinia inhibition (mCherry reporter) | Vaccinia virus mCherry reporter infection, fluorescence | Potency, µM (doses to about 36.5 µM), usual class: inhibitors | 310,000 compounds, 0.63% hits | AID 720579; calls by dose curve; tested in A549 cells; note: nearly all actives have a fitted effect of over 35% in size
Each line names hits and unclear results; the compound was inactive in the other large screens. Rows were chosen to be rich in hits. Some 7.8% of all compounds tested hit in one or more screens of this group.

O=C(CN1C(=O)NC2(CCCC2)C1=O)OCc1ccc(Br)cc1	HCV inhibitor inconclusive
CCN(c1ccccc1)S(=O)(=O)c1ccc(NC(=O)c2nc(SC(C)C)ncc2Cl)cc1	Lassa entry inh inconclusive, MARV entry inh inconclusive (no result: HCV inhibitor)
COCC(=O)N[C@H]1C=C[C@@H](CC(=O)OC)O[C@@H]1CO	none (no result: Lassa entry inh, MARV entry inh, HCV inhibitor)
CC(C)(C)c1ccc(CN(Cc2ccccc2)C(c2ccccn2)c2nnnn2C(C)(C)C)cc1 (stereo not given)	Lassa entry inh 5.6µM, MARV entry inh inconclusive, HCV inhibitor 10µM
CC(=O)N(Cc1cccnc1)c1nc2c(F)cc(F)cc2s1	none (no result: MARV entry inh, HCV inhibitor)
Cc1cccc(CNC(=O)c2ccc3oc(=O)n(Cc4ccccc4)c3c2)c1	Lassa entry inh inconclusive (no result: MARV entry inh, HCV inhibitor)
CCOC(=O)c1cn(CC2CC2)c2cc(F)c(F)cc2c1=O	HCV inhibitor 14µM
C=CCNc1nc(-c2ccc3c(c2)OCCO3)cs1	none (no result: Lassa entry inh, VACV Venus inh, MARV entry inh, Vaccinia mCherry)
Cc1cccc(-n2ncc3c2CCCC3NC(=O)CCc2cccnc2)c1C (stereo not given)	HCMV antiviral -63, HCV inhibitor inconclusive (no result: Lassa entry inh, VACV Venus inh, MARV entry inh, Vaccinia mCherry)
CC(C)(O)C#Cc1ccc(CN2CCc3nnc(CNC(=O)c4cccc(F)c4)n3CC2)cc1	none (no result: Lassa entry inh, HCMV antiviral, MARV entry inh, HCV inhibitor)
COc1ccc(/C=C/C(=O)NCC2Cc3cccc(-c4nc(C)cnc4C)c3O2)cc1OC (stereo not given)	none (no result: Lassa entry inh, HCMV antiviral, MARV entry inh, HCV inhibitor)
Cc1nn(-c2ccccc2)c(OC(=O)c2ccccc2)c1S(=O)(=O)c1ccccc1	MARV entry inh inconclusive (no result: HCV inhibitor)
Cc1cc(OCC(=O)NNC(=O)c2cccs2)ccc1Br	HCMV antiviral -73.4
Cc1ccc(NC(=O)CSc2n[nH]c(-c3ccco3)n2)c(C)c1	MARV entry inh inconclusive
Cc1ccc(NC(=O)c2cccnc2)cc1S(=O)(=O)N1CCOCC1	HCV inhibitor inconclusive
CCCN1[C@@H]2c3cccc(=O)n3C[C@H]1[C@H](CO)[C@H]2C(=O)OC	none (no result: Lassa entry inh, VACV Venus inh, MARV entry inh, HCV inhibitor, Vaccinia mCherry)
Cc1cccc(Cn2c(SCc3ccc(C(=O)NCCc4ccccc4)cc3)nc3ccncc32)c1	VACV Venus inh inconclusive, Vaccinia mCherry inconclusive (no result: HCV inhibitor)
COc1ccc(S(=O)(=O)N(CC(=O)NCC2CCCO2)Cc2ccccc2)cc1C (stereo not given)	Lassa entry inh inconclusive, HCMV antiviral -90.2
Nc1nc(SCC(=O)Nc2cccc(C(F)(F)F)c2)n[nH]1	none (no result: HCV inhibitor)
CC(=O)Nc1ccc(SC[C@H](Cc2ccccc2)N2CC[C@@H](N)CCC2=O)cc1	none (no result: Lassa entry inh, HCMV antiviral, MARV entry inh, HCV inhibitor)
CC(=O)N1CCc2nc3sc(C(=O)c4ccc(F)cc4)c(N)c3c(C(F)(F)F)c2C1	Lassa entry inh inconclusive (no result: HCV inhibitor)
COc1ccc(-c2cc(C(F)(F)F)nc(S(=O)(=O)CCCC(=O)Nc3ccccc3C(F)(F)F)n2)cc1OC	HCMV antiviral -99.7 (no result: HCV inhibitor)
CCC(=O)NC(c1ccccc1OC)c1ccc2cccnc2c1O (stereo not given)	Lassa entry inh inconclusive, VACV Venus inh inconclusive, MARV entry inh 4.61µM, HCV inhibitor 2.51µM, Vaccinia mCherry inconclusive (no result: HCMV antiviral)
Cc1ccc(-c2nnc(Sc3nc4ccccc4o3)c3ccccc23)cc1	VACV Venus inh 10µM, HCV inhibitor inconclusive, Vaccinia mCherry 10µM
CCCNC(=O)C(C)n1nc(C)c2c(C)n(-c3ccccc3)nc2c1=O (stereo not given)	none (no result: MARV entry inh, HCV inhibitor)
CCn1cc(C(=O)NC2CCCc3c2cnn3-c2cccc(C)c2C)cn1 (stereo not given)	HCMV antiviral -99 (no result: Lassa entry inh, VACV Venus inh, MARV entry inh, HCV inhibitor, Vaccinia mCherry)
N#Cc1cc2c(nc1SCC(=O)N1CCOCC1)CCCCC2	Lassa entry inh inconclusive, HCMV antiviral -77.1
CSc1nc2ccc(Cl)cc2[nH]1	HCV inhibitor inconclusive (no result: VACV Venus inh, Vaccinia mCherry)
O=C(Nc1ccc(Cl)cc1)Nc1ccc2c(c1)OCO2	none (no result: Lassa entry inh, VACV Venus inh, MARV entry inh, Vaccinia mCherry)
COc1ccc(C(=O)N2CCc3c([nH]c4ccccc34)C2C(F)(F)F)cc1 (stereo not given)	HCMV antiviral -60, HCV inhibitor inconclusive (no result: Lassa entry inh, VACV Venus inh, MARV entry inh, Vaccinia mCherry)
CCC(C(=O)Nc1ccccc1C(=O)OC)n1nc(C)c2c(C)n(-c3ccc(C)cc3)nc2c1=O (stereo not given)	Lassa entry inh inconclusive, HCMV antiviral -94, VACV Venus inh inconclusive, Vaccinia mCherry inconclusive (no result: MARV entry inh, HCV inhibitor)
Cc1cc(C)n(-c2ccc(C(=O)Nc3ccc(C)c(S(=O)(=O)N4CCOCC4)c3)cc2)n1	Lassa entry inh inconclusive, HCMV antiviral -83, MARV entry inh 10µM, HCV inhibitor inconclusive, Vaccinia mCherry inconclusive

Screening results: PubChem BioAssay, National Center for Advancing Translational Sciences (NCATS)
